From the supplement of paper PMC12669032
A number with no mark means an inactive call.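 How the source made its calls: active = AUC reduced over 20% with Padj below 0.05 in at least 2 of 3 replicates; inactive = otherwise.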

Tests used:
Test in all cases: growth AUC relative to DMSO control (median of replicates) (fraction); higher = more growth (less inhibition), active = hit call of the paper
Conditions in all cases: 20 µM; 24 h
[1] = test system: Akkermansia muciniphila
Method in brief: (§1)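 Gut bacterial monocultures were grown anaerobically at 37 °C in mGAM, starting at OD600 0.05, with 20 µM compound (1% DMSO) in round-bottom 96-well plates under pierced gas-permeable seals. OD600 was read hourly for 24 h. Area under the growth curve (minimum OD set to 0) was normalised to the plate median of DMSO controls, or to row and column medians on the industrial chemical plate. The value is the median of three biological replicates grown on separate days.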

[2] = test system: Bacteroides caccae
Method in brief: as §1

[3] = test system: Bacteroides clarus
Method in brief: as §1

[4] = test system: Bacteroides dorei
Method in brief: as §1

[5] = test system: Bacteroides stercoris
Method in brief: as §1

[6] = test system: Bacteroides thetaiotaomicron
Method in brief: as §1

[7] = test system: Bacteroides uniformis
Method in brief: as §1

[8] = test system: Bifidobacterium longum subsp. longum
Method in brief: as §1

[9] = test system: Clostridium difficile
Method in brief: as §1

[10] = test system: Collinsella aerofaciens
Method in brief: as §1

SMILES | growth AUC [1] | growth AUC [2] | growth AUC [3] | growth AUC [4] | growth AUC [5] | growth AUC [6] | growth AUC [7] | growth AUC [8] | growth AUC [9] | growth AUC [10]
CCS(=O)(=O)CCSP(=O)(OC)OC | 0.829 | 1.02 | 0.962 | 1 | 0.979 | 1.01 | 0.986 | 1.01 | 0.975 | 1.01
COCCOC(=O)C(C#N)(C(=O)c1ccccc1C(F)(F)F)c1ccc(C(C)(C)C)cc1 (stereo not given) | 1.07 | 0.937 | 0.965 | 0.927 | 0.941 | 1.01 | 0.942 | 1.01 | 0.943 | 0.885
CCOC(=O)N(C)C(=O)CSP(=S)(OCC)OCC | 1.11 | 1.04 | 0.999 | 1.01 | 1.01 | 0.994 | 0.991 | 0.991 | 1.01 | 0.997
COC(=O)/C(C)=C/OP(=S)(OC)OC | 0.968 | 0.992 | 0.963 | 0.985 | 1.02 | 0.978 | 0.96 | 1.02 | 0.984 | 1.03
CCc1cc(C)cc(CC)c1-c1c(OC(=O)C(C)(C)C)n2n(c1=O)CCOCC2 | 1.01 | 0.906 | 1 | 0.992 | 1.22 | 1.01 | 1 | 0.952 | 0.944 | 1
N#CCNC(=O)c1cnccc1C(F)(F)F | 0.888 | 1.01 | 0.959 | 1 | 0.966 | 0.988 | 0.99 | 0.961 | 0.99 | 1.01
CCC(C)Nc1c([N+](=O)[O-])cc(C(C)(C)C)cc1[N+](=O)[O-] (stereo not given) | 0.988 | 0.953 | 0.939 | 0.98 | 1.11 | 0.931 | 0.945 | 0.81 | 0.938 | 0.959
CC(C)[C@@H](Nc1ccc(C(F)(F)F)cc1Cl)C(=O)OC(C#N)c1cccc(Oc2ccccc2)c1 (stereo not given in full) | 1.09 | 1.02 | 1.04 | 1.04 | 1.01 | 0.994 | 1.01 | 1.02 | 1.04 | 0.933
O=C(O)C(F)(F)C(F)(F)C(F)(F)C(F)(F)C(F)(F)C(F)(F)C(F)(F)C(F)(F)F | 1.01 | 1 | 1.02 | 1.03 | 1.08 | 1.07 | 1.02 | 1.03 | 0.997 | 0.997
CN(C)C(=S)[S-].CN(C)C(=S)[S-].[Zn+2] | 0.76 | 0.876 | 0.965 | 0.857 | 0.799 (active) | 0.694 (active) | 0.819 | 0.884 | 0.945 | 0.969
CCOP(=S)(OCC)Oc1cc(C)nc(N(CC)CC)n1 | 1.03 | 0.926 | 0.979 | 0.976 | 0.938 | 0.961 | 0.943 | 1.01 | 1 | 0.994
Cc1nnc(-c2ccccc2)c(=O)n1N | 0.94 | 1.05 | 1 | 1 | 0.945 | 1.02 | 0.986 | 1.04 | 1 | 0.983
CCOP(=O)(OCC)Oc1ccc([N+](=O)[O-])cc1 | 0.962 | 1.03 | 0.999 | 1.01 | 1.08 | 1.01 | 1 | 1.15 | 1.03 | 1.05
COP(=S)(OC)Oc1ccc(S(=O)(=O)N(C)C)cc1 | 0.82 | 0.947 | 0.999 | 0.962 | 0.84 | 0.983 | 0.981 | 0.984 | 0.976 | 0.977
CCOP(=S)(OCC)Oc1cnccn1 | 0.892 | 0.985 | 0.963 | 1.01 | 0.979 | 0.985 | 0.982 | 1.04 | 0.974 | 0.993
CCCCCCCC(=O)Oc1c(I)cc(C#N)cc1I | 1.1 | 0.886 | 0.864 | 0.962 | 1.1 | 0.951 | 0.88 | 1.03 | 0.998 | 0.989
CN(C)C1CSSSC1.O=C(O)C(=O)O | 0.941 | 0.98 | 0.974 | 1.17 | 0.905 | 1.07 | 1.23 | 0.964 | 1.05 | 1.03
CCNc1nc(NC(C)C)nc(OC)n1 | 1.15 | 0.971 | 1.02 | 0.941 | 1.03 | 1 | 0.969 | 1.01 | 0.981 | 0.962
C#CCN1CC(=O)N(COC(=O)C2C(C=C(C)C)C2(C)C)C1=O (mixture of isomers) | 0.804 | 0.949 | 0.936 | 0.96 | 0.986 | 0.952 | 0.962 | 0.949 | 0.997 | 1.02
ClC1=C(Cl)C2(Cl)C3C4C=CC(C4)C3C1(Cl)C2(Cl)Cl (stereo not given) | 1.11 | 1.02 | 0.987 | 1.01 | 1.02 | 1.03 | 1.01 | 0.998 | 1.02 | 1.01
CSC1=N[C@@](C)(c2ccccc2)C(=O)N1Nc1ccccc1 | 1.05 | 0.978 | 0.967 | 0.985 | 1.26 | 0.961 | 0.986 | 1.04 | 0.997 | 0.99
Cc1ccc2nc3sc(=O)sc3nc2c1 | 1.04 | 0.982 | 1.01 | 0.985 | 0.879 | 1 | 1.04 | 1.07 | 1.02 | 0.982
CCN(CC)C(=O)C(C)Oc1cccc2ccccc12 (stereo not given) | 0.935 | 0.996 | 0.976 | 0.981 | 1.05 | 0.984 | 0.958 | 0.989 | 0.965 | 0.999
NC(=O)/N=C1/SCCN1Cc1ccc(Cl)nc1 | 0.782 | 1.01 | 0.999 | 0.979 | 1.04 | 0.978 | 1.01 | 1.03 | 1 | 1.01
Nc1nc(N)nc(NC2CC2)n1 | 0.99 | 0.989 | 1.02 | 1.01 | 1.04 | 1 | 0.991 | 1.01 | 1.02 | 0.999
CCS(=O)(=O)Oc1ccc2c(c1)C(C)(C)CO2 | 0.972 | 1 | 0.967 | 1.01 | 1.01 | 0.99 | 1.01 | 1.04 | 1.03 | 1.01
CC(COc1ccc(Oc2ccccc2)cc1)Oc1ccccn1 (stereo not given) | 0.989 | 0.949 | 0.98 | 1.01 | 0.78 | 0.993 | 0.994 | 1.04 | 0.99 | 0.994
CCCN(CCC)c1c([N+](=O)[O-])cc(C(C)C)cc1[N+](=O)[O-] | 1.12 | 1.01 | 0.978 | 0.994 | 0.991 | 0.962 | 1.03 | 1.02 | 0.991 | 0.99
CCNc1nc(Cl)nc(NCC)n1 | 0.894 | 1 | 1.01 | 1.02 | 1.02 | 1.01 | 1.01 | 1.05 | 1.01 | 1.04
CCC/C(=N\OCC)C1=C(O)CC(CC(C)SCC)CC1=O (stereo not given) | 0.936 | 1.01 | 0.989 | 1.02 | 0.974 | 0.992 | 1.01 | 0.85 | 1.01 | 1.01
